Measurements from the supplement of paper PMC9694430.

How the values were obtained:
Assay in all cases: thermal shift delta Tm vs DMSO control; higher = stronger stabilization (binding)
Details in all cases: 12.5 µM; protein concentration 2 µM
[1] = tested on: LOC_OS02G45750-cb003
In short: (§1)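 Rice kinase domain constructs were expressed in E. coli, purified, and tested by differential scanning fluorimetry with compound added in DMSO. Each well of a 96-well plate held 19.5 μl of 2 μM kinase in 100 mM potassium phosphate pH 7.5, 150 mM NaCl, 10% glycerol and 5 × SYPRO Orange, and fluorescence was read from 25°C to 95°C at 0.05°C/s. The melting temperature shift is the mean of triplicates, taken against protein with DMSO alone after Boltzmann fitting.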

[2] = tested on: LOC_OS02G54510-cb004
In short: as §1

[3] = tested on: LOC_OS03G04050-cb001
In short: as §1

[4] = tested on: LOC_OS03G12390-cb001
In short: as §1

[5] = tested on: LOC_OS03G27990-cb004
In short: as §1

[6] = tested on: LOC_OS03G50450-cb001
In short: as §1

[7] = tested on: LOC_OS03G50810-cb003
In short: as §1

[8] = tested on: LOC_OS04G35114-cb001
In short: as §1

[9] = tested on: T1, LOC_OS04G38480-cb003
T1 sequence (whole entry): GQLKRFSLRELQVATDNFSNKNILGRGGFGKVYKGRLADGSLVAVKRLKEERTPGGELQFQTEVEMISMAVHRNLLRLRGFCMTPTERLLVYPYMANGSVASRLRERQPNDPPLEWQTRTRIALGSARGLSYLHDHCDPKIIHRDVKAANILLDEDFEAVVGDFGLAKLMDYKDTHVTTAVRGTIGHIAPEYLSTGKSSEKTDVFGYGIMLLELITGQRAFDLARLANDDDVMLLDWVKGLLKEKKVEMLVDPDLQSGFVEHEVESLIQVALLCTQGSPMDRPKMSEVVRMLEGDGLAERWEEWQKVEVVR
In short: as §1

[10] = tested on: T2, LOC_OS04G41100-cb001
T2 sequence (whole entry): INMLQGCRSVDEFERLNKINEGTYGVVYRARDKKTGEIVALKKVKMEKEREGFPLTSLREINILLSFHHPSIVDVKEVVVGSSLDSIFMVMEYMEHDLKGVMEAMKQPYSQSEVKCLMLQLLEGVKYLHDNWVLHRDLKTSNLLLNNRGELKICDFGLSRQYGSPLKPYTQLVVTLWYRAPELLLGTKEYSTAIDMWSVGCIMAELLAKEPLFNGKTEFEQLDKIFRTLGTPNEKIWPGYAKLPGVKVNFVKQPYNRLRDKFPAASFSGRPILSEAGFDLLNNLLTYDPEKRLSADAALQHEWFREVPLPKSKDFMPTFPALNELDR
In short: as §1

[11] = tested on: LOC_OS04G57630-cb004
In short: as §1

[12] = tested on: LOC_OS05G07850-cb002
In short: as §1

[13] = tested on: LOC_OS05G16824-cb004
In short: as §1

[14] = tested on: LOC_OS05G28520-cb001
In short: as §1

[15] = tested on: LOC_OS05G30820-cb001
In short: as §1

[16] = tested on: LOC_OS05G43570-cb004
In short: as §1

[17] = tested on: LOC_OS06G16330-cb003
Chain of LOC_OS06G16330-cb003 (as listed by the source): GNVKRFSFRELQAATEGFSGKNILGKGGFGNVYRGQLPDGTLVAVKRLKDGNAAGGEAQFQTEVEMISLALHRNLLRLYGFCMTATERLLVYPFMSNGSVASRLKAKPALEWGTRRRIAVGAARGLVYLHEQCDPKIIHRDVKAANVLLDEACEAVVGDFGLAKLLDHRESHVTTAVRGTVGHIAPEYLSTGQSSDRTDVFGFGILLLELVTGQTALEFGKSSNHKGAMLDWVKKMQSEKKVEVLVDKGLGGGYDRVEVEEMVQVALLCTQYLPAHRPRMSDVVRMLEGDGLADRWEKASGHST
In short: as §1

[18] = tested on: T3, LOC_OS06G22820-cb001
T3 sequence (whole entry): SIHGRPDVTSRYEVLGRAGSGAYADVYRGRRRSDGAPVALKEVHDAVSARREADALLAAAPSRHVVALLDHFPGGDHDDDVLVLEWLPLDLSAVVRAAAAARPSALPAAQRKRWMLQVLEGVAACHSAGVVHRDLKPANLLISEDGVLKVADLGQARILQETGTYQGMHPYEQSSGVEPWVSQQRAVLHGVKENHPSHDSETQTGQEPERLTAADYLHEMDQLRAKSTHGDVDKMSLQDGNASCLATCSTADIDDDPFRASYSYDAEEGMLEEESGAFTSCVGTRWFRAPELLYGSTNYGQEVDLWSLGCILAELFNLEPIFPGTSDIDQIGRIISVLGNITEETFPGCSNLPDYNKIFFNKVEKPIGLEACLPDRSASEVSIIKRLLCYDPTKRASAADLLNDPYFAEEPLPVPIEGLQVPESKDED
In short: as §1

[19] = tested on: LOC_OS07G06570-cb004
In short: as §1

[20] = tested on: LOC_OS07G07230-cb001
In short: as §1

Row | Structure (SMILES) | thermal shift delta Tm [1] [°C] | thermal shift delta Tm [2] [°C] | thermal shift delta Tm [3] [°C] | thermal shift delta Tm [4] [°C] | thermal shift delta Tm [5] [°C] | thermal shift delta Tm [6] [°C] | thermal shift delta Tm [7] [°C] | thermal shift delta Tm [8] [°C] | thermal shift delta Tm [9] [°C] | thermal shift delta Tm [10] [°C] | thermal shift delta Tm [11] [°C] | thermal shift delta Tm [12] [°C] | thermal shift delta Tm [13] [°C] | thermal shift delta Tm [14] [°C] | thermal shift delta Tm [15] [°C] | thermal shift delta Tm [16] [°C] | thermal shift delta Tm [17] [°C] | thermal shift delta Tm [18] [°C] | thermal shift delta Tm [19] [°C] | thermal shift delta Tm [20] [°C]
1 | Cn1cc(-c2ccc(F)c(C(F)(F)F)c2)nc1C1CCN(c2ncnc3[nH]ncc23)CC1 | 0.33 | 0.45 | 0.47 | -0.18 | 0.44 | 0.81 | 0.37 | 0.97 | 0.91 | 0.15 | 0.14 | 0.42 | -7.63 | 0.22 | 0.54 | 0.45 | 0.11 | 0.36 | 0.72 | 0.63
2 | COc1ccc(-c2ccc3ncc4c(c3c2)n(-c2ccc(N3CCNCC3)c(C(F)(F)F)c2)c(=O)n4C)cn1 | 1.22 | 0.44 | 0.36 | -0.28 | 0.61 | 0.72 | 2.17 | 7.13 | 1.98 | 0.01 | 0.96 | 10.2 | 2.52 | 0.28 | 0.54 | 0.36 | 4.63 | 0.38 | 0.59 | 0.06
3 | CONC(=O)c1ccccc1Nc1cc(Nc2cc(C)nn2C(C)C)ncc1Cl | 1.44 | 0.08 | 0.47 | 1.86 | 0.55 | 0.47 | 1.12 | 0.79 | 2.41 | 0.42 | 0.41 | 5.58 | 8.82 | 0.25 | 0.17 | 0.39 | 6.46 | 0.47 | 1.77 | 0.55
4 | O=C(O)[C@]1(Cc2cccc(Nc3nccs3)n2)CC[C@@H](Oc2cccc(Cl)c2F)CC1 | 1.57 | 4.63 | 0.19 | 7.89 | 0.23 | 1.68 | 2.52 | 9.74 | 4.53 | 0.24 | 1.26 | 13 | 2.5 | 0.88 | 4.08 | 0.24 | 20.6 | 0.38 | 0.16 | -1.36
5 | Cc1c(Cn2c(C)nc3c(C(=O)O)cc(N4CCOCC4)cc32)cccc1C(F)(F)F | 0.34 | 0.11 | 0.14 | -0.17 | 0.07 | 0.48 | 0.29 | 0.99 | 0.75 | 0.4 | -0.06 | -0.15 | -2.15 | -0.07 | 0.36 | 0.33 | -0.16 | 0.35 | 1.32 | 0.5
6 | NC(=O)c1cnc2[nH]ccc2c1N[C@@H]1[C@@H]2CC3C[C@H]1C[C@@](O)(C3)C2 | 8.38 | 2.49 | -0.03 | 7.42 | 4.38 | 3.97 | 4.9 | 3.87 | 2.99 | 1.15 | 1.22 | 12.5 | 8.26 | 0.32 | 2.71 | 0.73 | 5.88 | 0.43 | 1.29 | 0.84
7 | Cc1ccc2nc(NCCN)c3ncc(C)n3c2c1 | 1.07 | 0.24 | 0.59 | -0.09 | 0.55 | 0.62 | 0.58 | 0.91 | 0.69 | 1.54 | -0.03 | 0.79 | -0.92 | 0.44 | 0.61 | 0.49 | 0.49 | 0.81 | 1.79 | 0.68
8 | NCC(=O)Nc1ccc(-n2nc(C(F)(F)F)cc2-c2ccc3c(ccc4ccccc43)c2)cc1 | -0.16 | -0.91 | 0.64 | 0.8 | -0.15 | 0.36 | 0.37 | -0.57 | 1.25 | 0.65 | -0.2 | 1.75 | 1.88 | 0.25 | -0.08 | 0.27 | 0.39 | 0.4 | 0.5 | 0.18
9 | CC(C)NC(=O)COc1cccc(-c2nc(Nc3ccc4[nH]ncc4c3)c3ccccc3n2)c1 | 1.3 | 0.55 | 0.76 | -0.25 | 0.71 | 0.77 | 0.84 | 1.5 | 1.83 | 0.68 | 0.57 | 1.61 | -3.52 | 0.71 | 0.73 | 0.42 | 0.58 | 0.84 | 0.26 | -0.31
10 | CC(C)(CCCCCC(O)CCCCCC(C)(C)C(=O)O)C(=O)O | 0.72 | 0.34 | 0.51 | -0.22 | 0.25 | 0.67 | 0.41 | 0.9 | 2.27 | 0.2 | 0.04 | 0.87 | 0.14 | 0.47 | 0.38 | 0.54 | -0.14 | 0.48 | 0.64 | -0.4
11 | CCS(=O)(=O)N1CCN(c2ccc(Nc3ncc(C(N)=O)c(NC4CC4)n3)cc2)CC1 | 8.46 | 4.48 | 0.19 | 6.9 | 5.89 | 5.37 | 4.92 | 6.29 | 2.13 | 2.54 | 1.82 | 9.2 | 11.7 | 0.7 | 3.56 | 2.04 | 5.15 | 0.57 | 1.36 | 1.17
